Source: the supplement of paper PMC12350171
Where a name gives a salt, the structure may show the parent alone.

Legend:
Experiment in all cases: growth AUC normalised to DMSO control (median) (fraction of control); higher = less growth inhibition, active = hit call of the paper
Details in all cases: 20 µM;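 active = normalised median growth AUC below 0.1 of DMSO control; inactive = AUC 0.1 or higher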
P. vulgatus RND KO = tested on: P. vulgatus RND KO
Outline: (§1)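 In 96-well plates of mGAM seeded at OD578 0.01, strains that had been passaged twice overnight without oxygen were exposed to approved-drug library compounds at 20 μM with 1% DMSO. Hourly OD578 readings were taken for 24 h in an anaerobic incubator. The trapezoidal-rule area under the curve, with curves truncated at entry into stationary phase, was expressed relative to same-plate vehicle wells as the median of three biological replicates.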

P. vulgatus WT = tested on: P. vulgatus WT
Outline: as §1

[1] = tested on: S. enterica typhimurium WT
Outline: as §1

[2] = tested on: S. enterica typhimurium tolC KO
Outline: as §1

Measured: growth AUC normalised to DMSO control
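Also: active when median AUC fell below 0.1.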

CN(CCCN1c2ccccc2CCc2ccccc21)CC(=O)c1ccc(Cl)cc1 [Lofepramine]
inactive: P. vulgatus RND KO 0.944 | P. vulgatus WT 0.964 | [1] 0.985 | [2] 0.957

Nc1nc2[nH]cc(CCc3ccc(C(=O)N[C@@H](CCC(=O)O)C(=O)O)cc3)c2c(=O)[nH]1 [Pemetrexed disodium]
inactive: P. vulgatus RND KO 1.07 | P. vulgatus WT 1.04 | [1] 1.01 | [2] 0.999

COC(=O)[C@H](c1ccccc1Cl)N1CCc2sccc2C1 [Clopidogrel]
inactive: P. vulgatus RND KO 0.999 | P. vulgatus WT 0.996 | [1] 1 | [2] 0.914

Nc1nc2[nH]cnc2c(=S)[nH]1 [Tioguanine]
inactive: P. vulgatus RND KO 1.01 | P. vulgatus WT 1 | [1] 0.907 | [2] 0.876

Cc1c(C(=O)NN2CCCCC2)nn(-c2ccc(Cl)cc2Cl)c1-c1ccc(Cl)cc1 [Rimonabant]
inactive: P. vulgatus RND KO 1.05 | P. vulgatus WT 1.07 | [1] 1 | [2] 1

CCCCCCOc1ccccc1C(N)=O [Exalamide]
inactive: P. vulgatus RND KO 1.01 | P. vulgatus WT 1.04 | [1] 1 | [2] 0.917

COc1cc(C(=O)NC2CCCNC2)cc(OC)c1OC (centres undefined) [Troxipide]
inactive: P. vulgatus RND KO 1.07 | P. vulgatus WT 1.1 | [1] 0.998 | [2] 0.995

CC(C)CN(C[C@@H](O)[C@H](Cc1ccccc1)NC(=O)O[C@H]1CCOC1)S(=O)(=O)c1ccc(N)cc1 [Amprenavir]
inactive: P. vulgatus RND KO 1.01 | P. vulgatus WT 1.06 | [1] 0.995 | [2] 0.995

O=C1c2cccc3c2[C@H](CCC3)CN1[C@@H]1CN2CCC1CC2 [Palonosetron hydrochloride]
inactive: P. vulgatus RND KO 0.973 | P. vulgatus WT 1 | [1] 1 | [2] 0.998

C[C@H](O)[C@H](O)[C@H]1CNc2[nH]c(N)nc(=O)c2N1 [Sapropterin dihydrochloride]
inactive: P. vulgatus RND KO 1.04 | P. vulgatus WT 1.05 | [1] 1.01 | [2] 0.977

OCCN1CCN(CC/C=C2/c3ccccc3Sc3ccc(C(F)(F)F)cc32)CC1 [Flupentixol dihydrochloride cis-(Z)]
inactive: P. vulgatus RND KO 0.946 | P. vulgatus WT 0.997 | [1] 1.01 | [2] 0.828

NC[C@H]1O[C@H](O[C@H]2[C@H](O)[C@@H](O[C@H]3O[C@H](CO)[C@@H](O)[C@H](N)[C@H]3O)[C@H](N)C[C@@H]2N)[C@H](N)[C@@H](O)[C@@H]1O [Kanamycin B]
inactive: P. vulgatus RND KO 1.1 | P. vulgatus WT 1.14 | [1] 0.947 | [2] 1.02

NC(=O)c1ncn([C@@H]2O[C@H](CO)[C@@H](O)[C@H]2O)c1O [Mizoribine]
inactive: P. vulgatus RND KO 1.04 | P. vulgatus WT 1.01 | [1] 1.01 | [2] 0.996

CC(C)[C@H](N)C(=O)OCC(CO)OCn1cnc2c(=O)nc(N)[nH]c21 (some centres undefined) [Valganciclovir hydrochloride]
inactive: P. vulgatus RND KO 1.04 | P. vulgatus WT 1.08 | [1] 1 | [2] 1

COc1ccc(CNc2nc(N3CCC[C@H]3CO)ncc2C(=O)NCc2ncccn2)cc1Cl [Avanafil]
inactive: P. vulgatus RND KO 1 | P. vulgatus WT 1.03 | [1] 1.01 | [2] 0.962

CC1(C)S[C@@H]2[C@H](NC(=O)[C@H](N)c3ccccc3)C(=O)N2[C@H]1C(=O)OC1OC(=O)c2ccccc21 (some centres undefined) [Talampicillin hydrochloride]
active: P. vulgatus RND KO 0.00561 | P. vulgatus WT 0.00787 | [1] 0.00491 | [2] 0.00469

CCCCOCCOCCOCc1cc2c(cc1CCC)OCO2 [Piperonyl butoxide]
inactive: P. vulgatus RND KO 1.08 | P. vulgatus WT 1.05 | [1] 1.02 | [2] 0.872

O=C(Cn1c(=O)sc2ccc(Cl)cc21)N1CCN(CCO)CC1 [Tiaramide Hydrochloride]
inactive: P. vulgatus RND KO 1 | P. vulgatus WT 1.04 | [1] 1.01 | [2] 0.995

CCCCCOC(=O)Nc1nc(=O)n([C@@H]2O[C@H](C)[C@@H](O)[C@H]2O)cc1F [Capecitabine]
inactive: P. vulgatus RND KO 0.987 | P. vulgatus WT 0.998 | [1] 0.982 | [2] 0.994

CC(=O)Nc1ccc(C(=O)O)cc1 [Acedoben]
inactive: P. vulgatus RND KO 0.997 | P. vulgatus WT 1.01 | [1] 1 | [2] 0.997

Cc1cccc(C)c1OCC(=O)N[C@@H](Cc1ccccc1)[C@@H](O)C[C@H](Cc1ccccc1)NC(=O)[C@H](C(C)C)N1CCCNC1=O [Lopinavir]
inactive: P. vulgatus RND KO 1.06 | P. vulgatus WT 1.07 | [1] 1.01 | [2] 1.01
